# Source: the supplement of paper PMC8975748
# Counter-ions that a name gives are not always drawn.
# Tested on: Saccharomyces cerevisiae BY4741 SeMeCo community
# Test: z-score of subpopulation abundance vs DMSO median, subpopulation auxotrophic for HLU; higher = larger share of this subpopulation than in DMSO controls
# Conditions: 10 µM; 24 h; SM minimal medium; subpopulation (auxotrophy): HLU
# Method: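 Fluorescent four-plasmid SeMeCo (self-establishing metabolically cooperating S. cerevisiae BY4741 community; plasmids pH-mRuby2, pL-mWasabi, pU-eCFP, pM-TagRFP657) was grown 24 h in minimal SM medium with each Selleck FDA-approved drug at 10 µM in 384-well plates. Cells were fixed and imaged by high-content confocal microscopy. For each auxotrophic subpopulation (and the prototroph), a z-score gives the deviation from the DMSO vehicle-control population median.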
row,Compound,z-score of subpopulation abundance
1,Cc1cc(O)ccc1Cl [Chlorocresol],-0.87
2,CN(C)[C@@H]1C(=O)C(C(N)=O)=C(O)[C@@]2(O)C(=O)C3=C(O)c4c(O)cccc4[C@@](C)(O)[C@H]3[C@H](O)[C@@H]12 [Oxytetracycline (Terramycin)],0.16
3,CN[C@@H]1[C@@H](O)[C@@H](O[C@@H]2[C@@H](O)[C@H](O[C@H]3O[C@H]([C@@H](C)O)[C@@H](O)[C@H](O)[C@H]3N)[C@@H](N)C[C@H]2N)OC[C@]1(C)O [Geneticin (G418 Sulfate)],0.77
4,O=[N+]([O-])C(Br)(CO)CO [Bronopol],0.49
5,CC(=O)O[C@H]1C[C@@H]2CC[C@@H]3[C@H](CC[C@@]4(C)[C@H]3C[C@H]([N+]3(C)CCCCC3)[C@@H]4OC(C)=O)[C@@]2(C)C[C@@H]1[N+]1(C)CCCCC1 [Pancuronium dibromide],-0.5
6,CN1[C@@H]2C[C@@H](OC(=O)[C@H](CO)c3ccccc3)C[C@H]1[C@@H]1O[C@@H]12 [Scopolamine HBr],-1.08
7,Oc1cc(Cl)ccc1Oc1ccc(Cl)cc1Cl [Triclosan],2.87
8,CC(NC(C)(C)C)C(=O)c1cccc(Cl)c1 (stereo not given) [Amfebutamone (Bupropion) HCl],-0.82
9,CC(C)(O)C(Cl)(Cl)Cl [Chlorobutanol],0.97
10,N[C@@H]1C[C@H]1c1ccccc1 [Tranylcypromine (2-PCPA) HCl],0.05
11,CCN(CC)CCOC(=O)C(O)(c1ccccc1)c1ccccc1 [Benactyzine hydrochloride],0.38
12,COc1ccc(C(CN(C)C)C2(O)CCCCC2)cc1 (stereo not given) [Venlafaxine HCl],-0.14
13,CCCCCCCCCCCCCCCC[n+]1ccccc1 [Cetylpyridinium Chloride],9.76
14,CCOC(=O)Nc1ccc(NCc2ccc(F)cc2)cc1N [Retigabine 2HCl],-0.42
15,C[C@H]1O[C@H](O[C@H]2[C@H](O)[C@@H](O)[C@@H](O)[C@H](O)[C@@H]2O)[C@@H](N)C[C@@H]1NC(=N)C(=O)O [Kasugamycin hydrochloride],0.46
16,CC[C@@]1(O)C(=O)OCc2c1cc1n(c2=O)Cc2cc3ccccc3nc2-1 [Camptothecin],-0.42
17,CCCN1C[C@H](CSC)C[C@@H]2c3cccc4[nH]cc(c34)C[C@H]21 [Pergolide Mesylate],-0.75
18,COc1ccc(C=O)cc1 [p-Anisaldehyde],-0.91
19,CNC1CC(N)C(O)C(OC2OC(CO)C(O)C3OC4(OC(C(N)CO)C(O)C(O)C4O)OC23)C1O (stereo not given) [Hygromycin B],-0.44
20,O=C(O[C@H]1C[N+]2(CCCOc3ccccc3)CCC1CC2)C(O)(c1cccs1)c1cccs1 [Aclidinium Bromide],-0.54

row,Compound,z-score of subpopulation abundance
1,O=c1[nH]c2ccccc2n1CCCN1CCC(n2c(=O)[nH]c3cc(Cl)ccc32)CC1 [Domperidone],1.05
2,C=CC[C@]1(O)CC[C@H]2[C@@H]3CCC4=CC(=O)CCC4=C3C=C[C@@]21C [Altrenogest],0.03
3,C#C[C@]1(O)C=C[C@H]2[C@@H]3CCC4=CC(=O)CC[C@@H]4[C@H]3CC[C@@]21CC [Gestodene],0.11
4,CCN(C)C(=O)Oc1cccc([C@H](C)N(C)C)c1 [Rivastigmine],-0.24
5,Nc1nc(N)nc(NC2CC2)n1 [Cyromazine],0.88
6,CC[C@@H](C(N)=O)N1CCCC1=O [Levetiracetam],-0.28
7,CN1C(=O)COc2c(C(=O)NC3CN4CCC3CC4)cc(Cl)cc21 (stereo not given) [Azasetron HCl],-0.64
8,C[C@@H]1O[C@@H](O[C@H]2C[C@@H](O)[C@]3(CO)[C@H]4[C@H](O)C[C@]5(C)[C@@H](C6=CC(=O)OC6)CC[C@]5(O)[C@@H]4CC[C@]3(O)C2)[C@H](O)[C@H](O)[C@H]1O [Ouabain],-1.06
9,C[CH2][Hg][S]c1ccccc1C(=O)[O-].[Na+] [Thimerosal],15.9
10,CC[N+](C)(CC)CCOC(=O)C(O)(c1ccccc1)c1ccccc1 [Methylbenactyzine Bromide],-0.28
11,CN(C)[C@@H]1C(=O)C(C(N)=O)=C(O)[C@@]2(O)C(=O)C3=C(O)c4c(O)ccc(Cl)c4[C@@](C)(O)[C@H]3C[C@@H]12 [Chlortetracycline HCl],-0.5
12,CN1[C@@H]2CC[C@H]1C[C@@H](OC(=O)C(CO)c1ccccc1)C2 (stereo not given in full) [Atropine sulfate monohydrate],-0.61
13,Cn1cc(C2=C(c3cn(C4CCN(Cc5ccccn5)CC4)c4ccccc34)C(=O)NC2=O)c2ccccc21,0.26
14,O=c1cccc2n1C[C@@H]1CNC[C@H]2C1 [Cytisine],-0.22
15,COc1ccc2c3c([nH]c2c1)C(C)=NCC3 [Harmaline],-4.09
16,NCCc1c[nH]c2ccc(O)cc12 [Serotonin HCl],-0.94
17,CCN(C)C(=O)Oc1cccc([C@H](C)N(C)C)c1 [Rivastigmine Tartrate],-0.41
18,COc1ccc2[nH]cc(CCN)c2c1 [5-Methoxytryptamine],0.69
19,CCN1CC2(OC(=O)c3ccccc3NC(C)=O)CCC(OC)C34C1C(CC23)C1(O)CC(OC)C2CC4C1(O)C2OC (stereo not given) [Lappaconitine],-0.47
20,C=CN1CCCC1=O.II [Povidone iodine],2.59
